High-throughput results as filed in PubChem BioAssay.
Shown are actives, neighbours in structure and some others; about 19% of the full set was active somewhere.
DT40 TDP1 CPT = growth inhibition of DT40 Tdp1-/-;hTDP1 cells with camptothecin (screen for TDP1 inhibitors); AID 686979; Potency, µM (top dose mostly 46.2 µM), for inactives: top-dose activity change, negative = growth inhibition, most hits filed as inhibitors; chicken DT40 Tdp1-/-;hTDP1 cells + 20 nM CPT, ATP luminescence, 48 h; 420,000 compounds, 12% hits; further: potency means the concentration at half of the fitted maximal effect; nearly all actives have a fitted effect of over 55% in size
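Chicken DT40 Tdp1-/- cells complemented with human TDP1, 400 cells/well, exposed to compounds plus 20 nM camptothecin for at least 48 h at 37 C; viability read as ATP content by CellTiter-Glo luminescence.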
TDP1 cell noCPT = qHTS for Inhibitors of human tyrosyl-DNA phosphodiesterase 1 (TDP1): qHTS in cells in absence of CPT | DT40 Tdp1-/- hTDP1 cells, no CPT, ATP luminescence, 48 h | Potency, µM (series often up to 46.2 µM), inactives show top-dose activity change, negative = growth inhibition, usual class: inhibitors | 420,000 compounds, 15% hits; further: potency means the concentration at half of the fitted maximal effect; nearly all actives have a fitted effect of over 55% in size
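Chicken DT40 Tdp1-/- cells complemented with human TDP1, screened without camptothecin (DMSO vehicle only), 400 cells/well. Compounds pin-transferred, cells incubated at 37 °C for at least 48 hr. Growth read as ATP-dependent luminescence (CellTiter-Glo, 30 min at RT).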
Giardia kill = kills Giardia lamblia; activity change, % at 7.66 µM, hits read low; 340,000 compounds, 0.15% hits; Giardia lamblia trophozoite viability; AID 540267; in the data active means activity change below about -80%; inconclusive means between about -30% and that limit;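 further: parasites exposed to compound for two days anaerobically before the ATP read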
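Luminescent ATP signal served as the viability read-out, measured 15-30 min after adding ATP detection reagent to trophozoites that had been incubated with compounds for 48 hrs at 37 deg C anaerobically at 100 cells/well.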
TDP1 inh = blocks human tyrosyl-DNA phosphodiesterase 1. Potency, µM (top dose mostly 130 µM), for inactives: at the top dose activity change, negative = inhibition, most hits filed as inhibitors. 350,000 compounds, 0.28% hits. Q9NUW8. recombinant TDP1, AlphaScreen DNA substrate cleavage; further: potency means the concentration at half of the fitted maximal effect; nearly all actives have a fitted effect of over 40% in size
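Signal: AlphaScreen proximity between streptavidin donor and anti-FITC acceptor beads on intact substrate. Reaction: Tdp1 1 nM, substrate 15 nM final, 5 min RT after 15 min compound preincubation.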
IL1B secr inh = blocks inflammasome-driven IL-1 beta release | THP-1 LPS/ATP IL-1B secretion, AlphaLISA, 16 h; hits give low values | activity change, % at 57.5 µM | 360,000 compounds, 4.7% hits; in the data active means activity change below about -50%; inconclusive means mostly about -30% to -49%
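THP-1 cells pretreated 1 hr with compounds (up to 57.5 uM final), then stimulated with LPS (250 ng/mL final) plus ATP (1.25 mM final); secreted IL-1B measured by AlphaLISA after 16 hr, decreased signal indicating inhibition.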
ELG1 DNA repair = blocks ELG1-dependent DNA repair in HEK293T cells; HEK293T ELG1-luciferase reporter, luminescence, 16 h; DNA damage induced by 5-fluorouridine; Potency, µM (highest dose often 46.1 µM), for the others: top-dose activity change, negative = inhibition, most hits filed as inhibitors; 330,000 compounds, 2.3% hits; AID 504467; further: potency means the concentration at half of the fitted maximal effect; nearly all actives have a fitted effect of over 55% in size
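Reporter activity after DNA damage by 5-fluorouridine is monitored. Compound-treated cells incubate 16 hr at 37 °C, then ONE-Glo is added for 30 min before luminescence reading.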
ELG1 FLuc counter = luciferase inhibition in cell-free luciferin readout for ELG1 hits; shares compounds with ELG1 DNA repair; cell-free firefly luciferase luminescence counter-screen, ViewLux; Potency, µM (titrated, usually from 46.1 µM), inactives show at the top dose activity change, negative = inhibition, usual class: inhibitors; 350 compounds, 3% hits; AID 624247; further: potency means the concentration at half of the fitted maximal effect
ELG1 Luc conf = human ELG1 repair inhibition, luciferase-tagged ELG1 confirmation; Potency, µM (titrated, usually from 46.1 µM), inactives show top-dose activity change, negative = inhibition, usual class: inhibitors; shares compounds with ELG1 DNA repair; HEK293T ELG1-luciferase levels, luminescence; cells co-treated with 5-fluorouridine; 670 compounds, 68% hits; further: potency means the concentration at half of the fitted maximal effect; nearly all actives have a fitted effect of over 55% in size
Target sequence (Q96QE3 whole entry, looked up): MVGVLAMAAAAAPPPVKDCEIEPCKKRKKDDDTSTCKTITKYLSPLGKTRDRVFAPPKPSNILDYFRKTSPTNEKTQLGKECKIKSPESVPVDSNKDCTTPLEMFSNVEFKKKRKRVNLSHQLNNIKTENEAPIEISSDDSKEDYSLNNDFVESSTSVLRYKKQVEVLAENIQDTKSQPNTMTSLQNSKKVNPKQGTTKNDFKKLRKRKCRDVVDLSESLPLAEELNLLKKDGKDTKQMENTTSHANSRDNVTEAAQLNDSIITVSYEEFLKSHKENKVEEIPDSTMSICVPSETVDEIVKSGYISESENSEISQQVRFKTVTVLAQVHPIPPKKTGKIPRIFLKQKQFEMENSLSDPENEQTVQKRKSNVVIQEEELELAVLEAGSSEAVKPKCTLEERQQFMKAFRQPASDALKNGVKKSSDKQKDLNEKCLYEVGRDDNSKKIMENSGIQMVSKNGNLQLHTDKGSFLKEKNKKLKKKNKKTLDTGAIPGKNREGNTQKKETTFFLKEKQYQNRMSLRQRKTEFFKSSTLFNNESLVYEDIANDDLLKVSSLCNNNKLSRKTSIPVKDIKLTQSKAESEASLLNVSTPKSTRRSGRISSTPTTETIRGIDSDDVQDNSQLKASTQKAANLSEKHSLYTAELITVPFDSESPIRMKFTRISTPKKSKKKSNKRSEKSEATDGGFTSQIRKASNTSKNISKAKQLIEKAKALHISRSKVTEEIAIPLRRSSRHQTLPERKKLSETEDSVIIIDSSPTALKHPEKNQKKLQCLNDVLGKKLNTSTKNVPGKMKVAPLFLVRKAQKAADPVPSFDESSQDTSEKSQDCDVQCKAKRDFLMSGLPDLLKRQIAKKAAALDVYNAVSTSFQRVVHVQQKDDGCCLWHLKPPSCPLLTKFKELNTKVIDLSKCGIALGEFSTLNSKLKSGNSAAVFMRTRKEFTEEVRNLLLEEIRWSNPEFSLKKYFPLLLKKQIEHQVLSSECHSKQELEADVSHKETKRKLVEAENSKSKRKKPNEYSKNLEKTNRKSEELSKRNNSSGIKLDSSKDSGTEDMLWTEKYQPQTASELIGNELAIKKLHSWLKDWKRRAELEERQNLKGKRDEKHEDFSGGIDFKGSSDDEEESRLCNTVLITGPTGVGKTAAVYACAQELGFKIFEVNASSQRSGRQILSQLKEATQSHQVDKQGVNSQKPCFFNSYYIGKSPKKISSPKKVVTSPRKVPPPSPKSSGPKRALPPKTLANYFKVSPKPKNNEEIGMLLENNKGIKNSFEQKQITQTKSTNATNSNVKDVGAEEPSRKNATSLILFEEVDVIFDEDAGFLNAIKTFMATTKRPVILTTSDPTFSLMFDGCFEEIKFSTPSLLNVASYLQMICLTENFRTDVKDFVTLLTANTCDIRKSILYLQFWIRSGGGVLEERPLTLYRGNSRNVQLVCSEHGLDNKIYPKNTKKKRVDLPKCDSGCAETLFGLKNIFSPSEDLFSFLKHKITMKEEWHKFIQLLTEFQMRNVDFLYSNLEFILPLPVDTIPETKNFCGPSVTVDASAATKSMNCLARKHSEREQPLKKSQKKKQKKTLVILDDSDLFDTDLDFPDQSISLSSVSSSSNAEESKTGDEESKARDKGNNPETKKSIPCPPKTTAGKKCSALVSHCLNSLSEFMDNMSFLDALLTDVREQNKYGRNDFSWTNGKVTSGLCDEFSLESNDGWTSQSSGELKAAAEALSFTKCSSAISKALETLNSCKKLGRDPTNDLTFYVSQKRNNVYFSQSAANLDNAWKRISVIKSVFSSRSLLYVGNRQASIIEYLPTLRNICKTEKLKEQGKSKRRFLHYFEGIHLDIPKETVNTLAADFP
ELG1 MMS Luc = confirmation of human ELG1 repair inhibitors, MMS stimulated. shares compounds with ELG1 DNA repair. HEK293T luciferase-tagged ELG1 level, MMS stimulated. Potency, µM (series often up to 46.1 µM), for the others: at the top dose activity change, negative = inhibition, hits mostly inhibitors. 670 compounds, 53% hits. AID 624249; further: potency means the concentration at half of the fitted maximal effect; nearly all actives have a fitted effect of over 60% in size
ELG1 5-FU = confirmation of ELG1 repair inhibitors: viability with 5FU; Potency, µM (highest dose often 46.1 µM), inactives show at the highest dose activity change, negative = viability loss, most hits filed as cytotoxic; shares compounds with ELG1 DNA repair; cell viability with 5-FU, ELG1-dependent repair; 670 tested, under 10 active;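 further: ELG1-luc HEK293T cells cotreated with 5-fluorouridine at 10 µM final; potency means the concentration at half of the fitted maximal effect; viability measured 16 h after compound addition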
ELG1 MMS cell = confirmation of ELG1 repair inhibitors: viability with MMS; Potency, µM (highest dose often 46.1 µM), without a hit: top-dose activity change, negative = viability loss, actives largely listed as cytotoxic; shares compounds with ELG1 DNA repair; Cell viability with MMS, ELG1-dependent DNA repair; 670 compounds, 33% hits;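 further: ELG1-luc HEK293T cells co-treated with 10 µM MMS; potency means the concentration at half of the fitted maximal effect; viability read 16 h after compound addition; nearly all actives have a fitted effect of over 60% in size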
ELG1 unstim viab = counter-screen for ELG1 repair inhibitors: unstimulated cell viability. AID 624252. cell viability counter-screen, unstimulated, luminescence. 900 compounds, 8% hits. shares compounds with ELG1 DNA repair. Potency, µM (titrated, usually from 45.9 µM), for the others: at the top dose activity change, negative = loss of viability, most hits filed as cytotoxic;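 further: potency means the concentration at half of the fitted maximal effect; compound exposure lasted 16 hours before reading; nearly all actives have a fitted effect of over 55% in size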
FLuc biochem = inhibits purified firefly luciferase, counter-screen for ELG1 hits | shares compounds with ELG1 DNA repair | purified firefly luciferase, luminescence counter-screen | Potency, µM (highest dose often 57.5 µM), for the others: top-dose activity, negative = inhibition, hits mostly inhibitors | 350 compounds, 10% hits | AID 624253; further: potency means the concentration at half of the fitted maximal effect
Starred values were filed as active, the others as inactive; ? = inconclusive; / = no result shown. Unless noted, the call rests on the fitted dose curve; in most records, active means well fitted curve in the direction sought with a large enough effect; inconclusive means small, poorly fitted or top-dose-only effect, or another doubt; inactive means no such curve, though single readings can be large; an effect the other way counts as inactive or inconclusive. On the % scale 0 is the no-effect control and ±100 the full control effect.

SMILES	DT40 TDP1 CPT	TDP1 cell noCPT	Giardia kill	TDP1 inh	IL1B secr inh	ELG1 DNA repair	ELG1 FLuc counter	ELG1 Luc conf	ELG1 MMS Luc	ELG1 5-FU	ELG1 MMS cell	ELG1 unstim viab	FLuc biochem
Cc1ccc([N+](=O)[O-])cc1Nc1nc(N2CCOCC2)nc(N2CCOCC2)n1	4.3%	-22.0%	17.3	3.6%	-21.4	16.4µM*	62.4%	8.89µM*	?	?	?	?	-6.4%
COc1ccc(-c2cc(=O)oc3c(C)c(OC(=O)c4cccs4)ccc23)cc1	3.66µM*	?	3.7	0.0%	-5.8	4.11µM*	/	4.45µM*	?	-4.1%	-2.4%	-6.4%	/
O=C(NCc1cccs1)c1cc(-c2ccccc2)on1	-13.0%	-18.0%	-6.8	0.0%	26.0	?	76.6%	/	/	/	/	-13.6%	?
O=C(Oc1coc(CSc2nnc(NC(=O)C3CC3)s2)cc1=O)c1c(F)cccc1F	17.9%	0.1%	-7.8	/	4.2	-1.4%	/	/	/	/	/	/	/
COc1cc2cc(CN(Cc3cccnc3)C(=O)Nc3ccccc3F)c(=O)[nH]c2cc1OC	?	?	-1.3	0.0%	?	5.8µM*	-5.0%	9.97µM*	0.6%	?	-1.2%	-8.3%	-13.9%
Cc1ccc(NC(=O)Nc2c[nH]c(=O)[nH]c2=O)c(Cl)c1	-4.3%	2.9%	/	-10.5%	/	/	/	/	/	/	/	/	/
CC(C)NC(=O)C1(C)CSCC(=O)N1Cc1cccc(C(F)(F)F)c1 (stereo not given)	-2.8%	2.4%	/	/	25.6	/	/	/	/	/	/	/	/
CC(C)NC(=O)Nc1cccc2c1O[C@H](CN(C)C(=O)Nc1ccc(C(F)(F)F)cc1)[C@@H](C)CN([C@H](C)CO)C2=O	-10.6%	-15.5%	15.1	-0.4%	?	1.3µM*	/	2.23µM*	15.2%	?	3.7%	-2.0%	/
CCc1c(C)nc2cc(-c3cc(OC)cc(OC)c3)nn2c1N1CCN(CCN2CCOCC2)CC1	23.1µM*	16.4µM*	5.7	6.2%	?	2.59µM*	/	4.45µM*	?	?	8.8%	-5.8%	/
COCCCNc1nc(N)c([N+](=O)[O-])c(Nc2cc(OC)ccc2OC)n1	-0.4%	?	-2.3	8.4%	/	1.83µM*	/	1.12µM*	?	?	-1.8%	-6.6%	/
COc1ccc(/C=C2\Oc3ccccc3C2=O)cc1	?	18.4µM*	-29.9	-0.1%	-5.6	?	/	/	/	/	/	-11.4%	/
C[C@H](CO)N1C[C@H](C)[C@@H](CN(C)C(=O)Nc2ccc(C(F)(F)F)cc2)Oc2c(NC(=O)CCC(F)(F)F)cccc2C1=O	?	?	16.9	-1.4%	-66.0*	1.83µM*	/	3.53µM*	21.7%	?	8.7%	-7.6%	/
Cc1ccc(-c2c[n+](Cc3ccc(Cl)cc3)c3n2CCC3)cc1	4.11µM*	3.66µM*	-2.8	1.2%	-84.7*	2.59µM*	-13.7%	?	7.92µM*	-4.0%	7.92µM*	3.97µM*	-9.6%
CCC/C(=N/NC(=O)c1ccccc1Cl)c1ccccc1	-4.7%	-4.1%	12.4	-14.9%	-6.9	6.9%	/	/	/	/	/	/	/
O=C(NCCS(=O)(=O)N1CCN(c2ccc(F)cc2)CC1)c1ccco1	0.6%	-7.1%	-0.4	-1.3%	-2.3	23.1%	/	/	/	/	/	/	/
CN(C)c1cccc(NC(=O)C2Cc3c(-c4ccc(Cl)cc4)ccnc3O2)c1 (stereo not given)	?	?	/	/	-28.2	/	/	/	/	/	/	/	/
Cc1ccccc1OCC(=O)OC(C)C(=O)NC1CCCC1 (stereo not given)	5.3%	-6.8%	2.6	0.5%	0.3	9.0%	/	/	/	/	/	/	/
COc1ccccc1N1CCN(CC(=O)Nc2ccccc2C(=O)NC(C)c2ccccc2)CC1 (stereo not given)	14.6µM*	18.4µM*	-5.0	0.3%	-10.1	2.91µM*	/	7.91µM*	6.6%	?	-3.0%	?	/
Nc1cc(=O)nc(SCC(=O)Nc2cccc(Cl)c2)n1CCc1ccccc1	/	/	/	4.5%	/	/	/	/	/	/	/	/	/
CN(C)c1cccc(C(=O)NNC(=O)CN2C(=O)C3CC=CCC3C2=O)c1 (stereo not given)	11.5%	-7.8%	?	1.6%	-16.7	?	/	/	/	/	/	-14.3%	/
COc1ccc(CNC(=O)CN(C2CCCCC2)S(C)(=O)=O)cc1	-16.0%	-25.1%	-1.7	2.4%	30.3	-10.4%	/	/	/	/	/	/	/
CCOc1cc(/C=N\Nc2nc(Nc3ccccc3)nc(N3CCOCC3)n2)ccc1OC(=O)c1ccco1	18.4µM*	8.2µM*	31.7	3.4%	-23.0	2.31µM*	/	1.58µM*	?	?	?	?	/
CN(C(=O)COc1ncnc2ccccc12)C1CCCCC1	-4.0%	-14.0%	-0.6	0.1%	6.0	7.4%	/	/	/	/	/	/	/
CCOC(=O)Cn1nnnc1C(CC)N(Cc1cc2ccc(C)cc2[nH]c1=O)C1CCCC1 (stereo not given)	0.9%	?	-3.1	2.6%	-0.1	?	/	/	/	/	/	/	/
COc1ccc2sc3c(=O)[nH]c4ccccc4c3c2c1	5.8µM*	1.64µM*	23.5	2.0%	12.3	0.82µM*	-6.5%	1.99µM*	1.58µM*	7.9%	9.5%	3.9%	1.3%
